We go through six compounds from PubChem BioAssay.

For test [1], the system named is Human papillomavirus type 1a protein E7 (residues 44-93). The test is described as follows: HPV1a E7 fragment binders on microarrays, primary screen, biochemical, small-molecule microarray, residues 44-93, 635 nm fluorescence (AID 1108).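 Also: E7 fragment applied at 1 µg/mL in TBST for 1 h at 4 C; score combines spot fluorescence with its signal to noise ratio.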 Conditions: small-molecule microarray binding, fluorescence 635 nm; higher = more signal.
The nature of test [2]: modulators of HCV replicon luciferase signal, primary screen, HCV replication inhibitor project, Huh7 cells, luciferase reporter (AID 1109).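 Also: huh7 hepatoma cells harbouring a luciferase neomycin HCV replicon reporter; luciferase luminescence as measure of HCV replicon replication; test concentration not given here.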 Conditions: 48 h, higher = more signal. For orientation: A replicon is a self-replicating genome or part of one, used to study replication in cells.
For test [3], the target named is Left-right determination factor 2 (Homo sapiens) (UniProt O00292). The test is described as follows: LEFTY2 binders on small-molecule microarrays, primary screen, biochemical, small-molecule microarray, 635 nm fluorescence scan (AID 1110). Conditions: LEFTY2 binding, higher = more signal.
For test [4], the target named is Calmodulin-1 (Homo sapiens) (UniProt P0DP23). The test is described as follows: CALM1 binders on microarrays, EGTA buffer, profiling panel, biochemical, small-molecule microarray, Cy5-labelled CALM1 (AID 1111).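 Also: labelled calmodulin applied in Tris saline Tween buffer holding calcium plus EGTA and DTT.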 Conditions: Cy5-CALM1 binding fluorescence, higher = more signal.
The target is the same in test [5]. The test is described as follows: calcium-bound CALM1 binders on microarrays, profiling panel, artefact control for SMM control-protein annotation, biochemical, small-molecule microarray, Cy5-labelled CALM1, plus calcium (AID 1112).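 Also: score merges spot fluorescence with signal to noise from triplicate slides.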 Conditions: Cy5-CALM1 binding fluorescence, higher = more signal.
A short description of test [6]: small-molecule microarray binders of probe aWnt5a, primary screen, biochemical, biotinylated probe, 635/667 nm fluorescence (AID 1113).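 Also: score merges 667 nm fluorescence intensity with signal-to-noise per printed feature.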 Conditions: higher = more signal.
Test [7] in a line: small-molecule microarray binders of probe aShh, primary screen, biochemical, biotinylated probe, 635/667 nm fluorescence (AID 1114).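 Also: probe is biotin-labelled aShh protein from a stem cell growth factor screen; measures binding of labelled protein to compounds printed on the slide; score merges feature fluorescence at 667 nm with signal-to-noise.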 Conditions: higher = more signal.
Test [8] is described as follows: small-molecule microarray binders of probe aNog, primary screen, biochemical, biotinylated probe, 635/667 nm fluorescence (AID 1115).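 Also: probe is biotinylated aNog protein used at 0.15 µg/mL for 1 h at 4 C; z-score combines 667 nm fluorescence of each spot with its signal to noise.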 Conditions: higher = more signal.
In test [9] the target is Torsin-1A-interacting protein 1 (Homo sapiens) (UniProt Q5JTV8). The test is described as follows: LAP1 binders from COS7 cell lysate, primary screen, small-molecule microarray, 635/667 nm fluorescence (AID 1116). Conditions: COS7-hLAP1 lysate binding, 635 nm fluorescence, higher = more signal.
For test [10], the target named is Alpha-bungarotoxin (Bungarus multicinctus) (UniProt P60615). The test is described as follows: alpha-bungarotoxin binders on microarray, profiling panel, artefact control for SMM control protein annotation, biochemical, small-molecule microarray, Alexa647 label, 635/667 nm fluorescence (AID 1117). Conditions: alpha-BTX-A647 binding fluorescence, higher = more signal.

A further test concerns the target Albumin (Bos taurus) (UniProt P02769). The test is described as follows: bovine serum albumin binders on microarray, profiling panel, artefact control for SMM control protein annotation, biochemical, small-molecule microarray, Alexa647 label, 635/667 nm fluorescence (AID 1118).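 Also: score merges 667 nm emission intensity and signal-to-noise per printed compound spot.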 Conditions: BSA-A647 binding, fluorescence 635 nm, higher = more signal.
The nature of test [11]: small-molecule microarray binders of probe aXIP, primary screen, biochemical, NeuroSMM set, 635/667 nm fluorescence (AID 1119).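 Also: probe is the protein aXip251-270 applied at 1 µg/mL to compound-printed slides; binding of probe to printed compounds measured as 667 nm fluorescence plus signal to noise.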 Conditions: higher = more signal, called active from +8 up or from −8 down.
Test [12] in a line: small-molecule binders of probe aNOTCH3, primary screen, biochemical, small-molecule microarray, 635/667 nm fluorescence (AID 1120).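 Also: probe is a biotin-tagged antibody raised against NOTCH3 rather than NOTCH3 protein; score merges spot fluorescence near 667 nm with spot signal to noise.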 Conditions: higher = more signal.
Test [13] in a line: small-molecule binders of probe aNOTCH2, primary screen, biochemical, small-molecule microarray, 635/667 nm fluorescence (AID 1121).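 Also: score merges feature fluorescence read at 667 nm with its signal to noise.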 Conditions: higher = more signal.
The target in test [14] is Carbonic anhydrase 2 (Homo sapiens) (UniProt P00918). The test is described as follows: CAII small-molecule binders, profiling panel, biochemical, small-molecule microarray, Alexa647-labelled CAII (AID 1122). Conditions: CAII-A647 binding fluorescence, higher = more signal.
The nature of test [15]: COS7 lysate on small-molecule microarray, probe aHis, 635 nm (AID 1123).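 Also: z-score combines 667nm fluorescence intensity with signal-to-noise per printed compound spot.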 Conditions: COS7 cell lysate, fluorescence, higher = more signal.
The nature of test [16]: compound binding in COS7 lysate, probe aLAP1, primary screen, cell lysate, small-molecule microarray (AID 1124).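 Also: lysate comes from COS7 cells expressing LAP1 and is applied at 0.3 µg/mL; score merges spot fluorescence near 667 nm with signal-to-noise over triplicate slides.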 Conditions: probe aLAP1, fluorescence, higher = more signal.
A further test deals with Sam68 (KHDRBS1). The test is described as follows: Sam68 small-molecule binders, primary screen, biochemical, small-molecule microarray, 635 nm fluorescence (AID 1125).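 Also: score merges 667 nm channel intensity with signal to noise over triplicate slides.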 Conditions: small-molecule microarray binding, higher = more signal.
Test [17] relates to Chordin-like protein 2 (CHRDL2). The test is described as follows: CHRDL2 small-molecule binders, primary screen, biochemical, small-molecule microarray, 635 nm fluorescence (AID 1126).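 Also: printed compound slides probed with Chrdl2 protein at 4 µg/mL for 1 h at 4 C; score merges 667 nm emission intensity with signal to noise over three replicate slides.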 Conditions: small-molecule microarray binding, fluorescence 635 nm; higher = more signal.
The target in test [18] is Concanavalin-A (Canavalia ensiformis) (UniProt P02866). The test is described as follows: ConA small-molecule binders, primary screen, artefact control for SMM control protein annotation, biochemical, small-molecule microarray, Alexa647 label, 635 nm (AID 1127).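 Also: z combines 667 nm emission intensity with signal-to-noise across three replicate slides.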 Conditions: ConA-A647 binding fluorescence, higher = more signal.

Structures are written as SMILES. Calls of active or inactive are those of the source.

Alpha-bungarotoxin (Bungarus multicinctus), sequence (P60615 whole entry, looked up): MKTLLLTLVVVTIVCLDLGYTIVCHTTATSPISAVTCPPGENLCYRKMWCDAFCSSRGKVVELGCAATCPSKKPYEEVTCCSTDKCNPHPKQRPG
Left-right determination factor 2 (Homo sapiens), sequence (O00292 whole entry, looked up): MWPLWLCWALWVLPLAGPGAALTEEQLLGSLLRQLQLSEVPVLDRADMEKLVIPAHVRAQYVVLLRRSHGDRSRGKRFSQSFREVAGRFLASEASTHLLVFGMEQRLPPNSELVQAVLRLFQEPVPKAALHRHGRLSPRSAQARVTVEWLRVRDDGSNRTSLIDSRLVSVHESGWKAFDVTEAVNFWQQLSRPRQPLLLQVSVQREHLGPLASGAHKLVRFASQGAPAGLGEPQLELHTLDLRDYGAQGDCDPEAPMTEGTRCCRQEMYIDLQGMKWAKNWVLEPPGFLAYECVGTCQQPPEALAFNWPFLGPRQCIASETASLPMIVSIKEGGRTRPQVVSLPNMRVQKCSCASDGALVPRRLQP
Torsin-1A-interacting protein 1 (Homo sapiens), sequence (Q5JTV8 whole entry, looked up): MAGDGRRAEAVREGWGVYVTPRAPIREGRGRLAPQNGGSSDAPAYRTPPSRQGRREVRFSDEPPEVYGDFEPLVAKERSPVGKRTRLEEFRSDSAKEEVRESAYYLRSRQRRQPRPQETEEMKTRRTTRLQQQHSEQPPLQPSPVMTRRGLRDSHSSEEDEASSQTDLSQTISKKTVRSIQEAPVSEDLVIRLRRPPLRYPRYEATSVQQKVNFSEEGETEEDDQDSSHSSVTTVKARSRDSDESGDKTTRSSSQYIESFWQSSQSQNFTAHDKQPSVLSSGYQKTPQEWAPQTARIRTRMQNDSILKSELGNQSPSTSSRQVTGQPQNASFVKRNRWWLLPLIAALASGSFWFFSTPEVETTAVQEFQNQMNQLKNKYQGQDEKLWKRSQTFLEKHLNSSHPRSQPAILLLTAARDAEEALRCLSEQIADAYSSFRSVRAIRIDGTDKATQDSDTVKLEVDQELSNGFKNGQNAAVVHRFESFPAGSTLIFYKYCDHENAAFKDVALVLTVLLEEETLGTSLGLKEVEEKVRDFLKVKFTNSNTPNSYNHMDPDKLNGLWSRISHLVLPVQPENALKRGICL
Concanavalin-A (Canavalia ensiformis), sequence (P02866 whole entry, looked up): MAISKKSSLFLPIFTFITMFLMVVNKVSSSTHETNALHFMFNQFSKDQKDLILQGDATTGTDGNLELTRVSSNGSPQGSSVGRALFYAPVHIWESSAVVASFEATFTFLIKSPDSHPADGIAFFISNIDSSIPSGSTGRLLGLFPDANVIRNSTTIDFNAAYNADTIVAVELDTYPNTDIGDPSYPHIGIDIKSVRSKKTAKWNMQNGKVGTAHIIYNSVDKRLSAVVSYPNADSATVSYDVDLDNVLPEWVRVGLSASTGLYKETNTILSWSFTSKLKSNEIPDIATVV
Albumin (Bos taurus), sequence (P02769 whole entry, looked up): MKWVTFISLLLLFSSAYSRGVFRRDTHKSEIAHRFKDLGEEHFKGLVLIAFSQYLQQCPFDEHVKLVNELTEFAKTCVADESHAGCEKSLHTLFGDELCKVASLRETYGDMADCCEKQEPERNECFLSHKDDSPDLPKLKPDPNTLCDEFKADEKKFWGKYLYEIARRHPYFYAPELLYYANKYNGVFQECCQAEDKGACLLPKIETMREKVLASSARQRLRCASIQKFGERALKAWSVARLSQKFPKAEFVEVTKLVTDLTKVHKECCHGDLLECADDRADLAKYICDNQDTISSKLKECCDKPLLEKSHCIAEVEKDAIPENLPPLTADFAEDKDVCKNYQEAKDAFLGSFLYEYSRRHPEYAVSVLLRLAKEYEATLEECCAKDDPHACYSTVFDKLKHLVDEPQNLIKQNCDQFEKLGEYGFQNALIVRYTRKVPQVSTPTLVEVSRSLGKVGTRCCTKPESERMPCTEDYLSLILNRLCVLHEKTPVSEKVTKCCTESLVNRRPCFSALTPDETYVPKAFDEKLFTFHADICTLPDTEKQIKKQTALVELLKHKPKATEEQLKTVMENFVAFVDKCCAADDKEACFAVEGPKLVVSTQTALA

Turning to `C=C(C(=O)CC[C@H](OC(=O)c1cccnc1)c1ccccc1OCCO)C(C)C`, the composite z-score in test [1] is 1.05; in test [3] it was 0.753; in test [4], -0.62; in test [5] it was -1.24; in test [6], 0.121; in [7], -0.0035. Also, the composite z-score in test [8] is -0.176; in test [9] it was 1.99; in test [10] it was 0.892; with Albumin (Bos taurus), -0.609; in test [12], 0.143; in test [13], -0.129. The composite z-score in test [14] came out at 0.543; in test [15], 1.28; in [16] it was 0.86; in the test on Sam68 (KHDRBS1), 0.912; in [17], 1.39; in test [18], 0.49. In addition, in test [2], the z-score is -2.71. The composite Z-score in test [11] was -0.507 (inactive).
On to `NC(=O)[C@@]1(CCS(=O)(=O)c2ccccc2)N=C(c2ccc(OCCCO)cc2)O[C@H]1c1ccccc1`, for which the composite z-score in test [1] was 1.49; in test [3], -0.38; in test [4], 1.37; in test [5], 0.699; in [6], 0.0845; in test [7], 0.396. The composite z-score in [8] is 1.28; in test [9] it was 1.89; in test [10], 1.42; with Albumin (Bos taurus) it was 0.737; in test [12], 0.0793; in test [13], -0.0531. Besides, the composite z-score was 0.801 in test [14]; 2.86 in test [15]; 0.821 in test [16]; 1.2 with Sam68 (KHDRBS1); -1.12 in test [17]; 1.14 in test [18]. Also, the z-score in test [2] was -2.05. In addition, the composite Z-score in [11] is -0.0775 (inactive).
Turning to `[N-]=[N+]=NCc1ccccc1C[C@]1(C(=O)NCCN2CCOCC2)N=C(c2ccc(OCCCO)cc2)O[C@H]1c1ccccc1CN=[N+]=[N-]`, the composite z-score is 1.43 in [1]; 0.278 in test [3]; 0.86 in test [4]; 0.368 in test [5]; -0.124 in [6]; -0.146 in test [7]. The composite z-score was -0.158 in test [8]; 1.59 in test [9]; 1.28 in test [10]; 0.825 in the test with Albumin (Bos taurus); 0.399 in test [12]; -0.0474 in [13]. Also, the composite z-score in [14] is 0.337; in [15], -0.827; in test [16], 0.736; in the test on Sam68 (KHDRBS1), 1.13; in test [17], -0.0255; in test [18] it was 1.05. In addition, the z-score in test [2] is -3.91. Moreover, the composite Z-score in test [11] was -0.0191 (inactive).
Consider `COc1ccc(CCNC(=O)[C@@]2(C)c3ccccc3C(=O)N(Cc3ccccc3)[C@H]2c2ccc(CO)cc2)cc1`, for which the composite z-score was 1.16 in test [1]; 0.449 in test [3]; 0.617 in [4]; -0.703 in [5]; 0.0618 in test [6]; 0.0141 in [7]. The composite z-score in [8] was 0.304; in test [9] it was 1.56; in test [10], 1.78; with Albumin (Bos taurus), 0.365; in test [12] it was 0.178; in [13] it was -0.116. For the same compound, the composite z-score came out at 0.446 in test [14]; 1.51 in [15]; 0.941 in test [16]; 1.16 in the test on Sam68 (KHDRBS1); 0.594 in [17]; 1.14 in [18]. Also, in [2], the z-score is -2.06. The composite Z-score in test [11] was 0.247 (inactive).
For `O=C(NCC(O)CO)[C@]1(CCS(=O)(=O)c2ccccc2)N=C(c2ccc(OCCCO)cc2)O[C@@H]1c1ccccc1` (stereo not given in full), the composite z-score in test [1] was 0.556; in [3] it was -0.805; in test [4] it was 1.99; in test [5], 1.48; in test [6], -0.0846; in [7] it was 0.0756. Further, the composite z-score in test [8] was 1.12; in test [9] it was 2.69; in [10] it was 2.41; with Albumin (Bos taurus), 1.11; in test [12], -0.095; in test [13], -0.0392. Besides, the composite z-score was 0.761 in test [14]; 3.41 in test [15]; 0.944 in [16]; 1.23 in the test with Sam68 (KHDRBS1); -1.41 in test [17]; 0.87 in test [18]. Also, the z-score in test [2] was -0.326. Further, the composite Z-score in test [11] was -0.262 (inactive).
Take `C=C[C@H](OC)[C@@H](OC(=O)Nc1ccc(SC)cc1)c1ccc(OCCO)cc1`: the composite z-score was 1.03 in test [1]; 0.105 in test [3]; 0.0629 in test [4]; 0.362 in test [5]; 0.0433 in [6]; -0.0035 in test [7]. For the same compound, the composite z-score in test [8] was 0.375; in test [9], 1.35; in test [10], 1.62; with Albumin (Bos taurus), 0.383; in test [12], -0.15; in test [13] it was -0.0956. Moreover, the composite z-score in test [14] turned out to be 0.503; in [15], 1.45; in [16] it was 0.503; with Sam68 (KHDRBS1), 0.904; in [17], 0.0669; in test [18], 0.713. This compound also yielded a z-score in test [2] of 2.8. The composite Z-score in test [11] is 0.651 (inactive).
